{
  "source": "PubChem BioAssay (NCATS)",
  "note": "Results filed as inconclusive are left out. The source made the active and inactive calls. Calls follow the shape of the dose curve; as a rule, active = well fitted curve in either direction with a large enough effect (not every such curve was filed as active); inconclusive = small, poorly fitted or top-dose-only effect, or another doubt; inactive = flat fitted curve, though single readings scatter. % is scaled to controls: 0 for no effect and ±100 for the full control effect.",
  "data": [
    {"experiment": "NFAT Signaling Pathway (AID 444);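 also: carbachol stimulus at about its EC50 of 1 µM final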", "settings": "Jurkat NFAT-bla M1, carbachol, beta-lactamase ratio, 5 h; at 7.69 µM (top of the series) unless noted", "summary_of_the_method": "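Jurkat cells with NFAT-driven β-lactamase reporter and co-expressed M1 receptor, stimulated with carbachol (final 1 uM, ~EC50), compound titration, 5 h at 37 °C. CCF4 loaded 1 h at RT; 460/530 nm ratio gave %activity and AC50.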", "values": [
      {"smiles": "ClC(=Nc1cccc2ccccc12)N(c1ccccc1)c1ccccc1", "activity change, negative = inhibition": "-2.09% (inactive)"},
      {"smiles": "O=C(c1ccncc1)N1CCC2(CCCN(c3cccc(-c4ccccc4)c3)C2)CC1", "activity change, negative = inhibition": "-6.09% (inactive)"},
      {"smiles": "COc1ccc2c(c1)N(CC[C@H]1CCCCN1C)c1ccccc1S2", "activity change, negative = inhibition": "-80.4% (active)"},
      {"smiles": "COc1ccc(Oc2ncc3nc(CCc4ccccc4)c(=O)n(C4CC4)c3n2)cc1", "activity change, negative = inhibition": "5.02% (inactive)"},
      {"smiles": "Cc1nnc(S(=O)(=O)c2ccc(N=Nc3c(N)nc(N)nc3N)cc2)s1", "activity change, negative = inhibition": "7.42% (inactive)"},
      {"smiles": "COc1ccc2c(=O)cc(-c3ccncc3)oc2c1OC", "activity change, negative = inhibition": "2.62% (inactive)"},
      {"smiles": "COc1cccc2c1[C@H](CO)N1[C@H](C#N)[C@@H]3C[C@H](C(=O)O)[C@@H]([C@@H]1C2)N3C", "activity change, negative = inhibition": "-126% (active)"},
      {"smiles": "CN(C)CCCN1c2ccc3ccccc3c2Sc2cccc(Cl)c21", "activity change, negative = inhibition": "1.06% (inactive)"},
      {"smiles": "COc1cccc(Nc2ncc3ncc(=O)n(C4CC4)c3n2)c1", "activity change, negative = inhibition": "-22.2% (inactive)"},
      {"smiles": "CCCCNN", "activity change, negative = inhibition": "9.69% (inactive)"},
      {"smiles": "CC(CC(=O)O)(CC(=O)O)c1ccccc1", "activity change, negative = inhibition": "4.46% (inactive)"},
      {"smiles": "OC[C@@H]1O[C@@H](N2CCN([C@@H]3O[C@@H](CO)[C@@H](O)[C@H](O)[C@H]3O)CC2)[C@@H](O)[C@H](O)[C@H]1O", "activity change, negative = inhibition": "-2.18% (inactive)"},
      {"smiles": "O=C1c2ccccc2C(O)(O)[C@@]1(O)[C@]1(O)C(=O)c2ccccc2C1(O)O", "activity change, negative = inhibition": "-0.902% (inactive)"},
      {"smiles": "c1ccc2cc(NCNc3ccc4ccccc4c3)ccc2c1", "activity change, negative = inhibition": "-15.6% (inactive)"},
      {"smiles": "N#Cc1c(NC(=O)C(F)(F)F)sc2c3c(=O)c4ccccc4c(=O)c=3oc3ccccc3c12", "activity change, negative = inhibition": "13.7% (inactive)"},
      {"smiles": "NCCSCCC(=O)O", "activity change, negative = inhibition": "11.4% (inactive)"},
      {"smiles": "O=C1Oc2ccccc2C(=O)/C1=C\\N1C(=O)N/C(=C\\c2ccccc2O)C1=O", "activity change, negative = inhibition": "-7.15% (inactive)"},
      {"smiles": "Cc1cccc(CNc2ncnc3ccc(-c4ccc(C(=O)N(C)C)cc4)cc23)c1", "activity change, negative = inhibition": "-8.36% (inactive)"},
      {"smiles": "C[C@@H]1CCCN(C[C@@H](O)CN2CCCc3ccccc32)C1", "activity change, negative = inhibition": "-7.43% (inactive)"},
      {"smiles": "Cc1cc(Cl)nc(NC(=O)CSc2ccc(Cl)cc2)n1", "activity change, negative = inhibition": "16.8% (inactive)"},
      {"smiles": "CC(=O)O[C@H]1CC[C@@]2(C)C(=CC[C@@H]3[C@@H]4CC[C@H](c5cc(C(F)(F)F)n(C(C)=O)n5)[C@]4(C)CC[C@@H]32)C1", "activity change, negative = inhibition": "12.1% (inactive)"},
      {"smiles": "COCCn1c(=O)c(CCc2ccccc2)nc2cnc(Oc3cccc(Cl)c3)nc21", "activity change, negative = inhibition": "-14.7% (inactive)"},
      {"smiles": "Cc1c(S(=O)(=O)O)ccc(N=Nc2c(O)c(C(=O)O)cc3ccccc23)c1Cl", "activity change, negative = inhibition": "-10.7% (inactive)"},
      {"smiles": "Cc1ccc(N=Nc2c(O)c3ccccc3[nH]c2=O)c(S(=O)(=O)N(C)C)c1", "activity change, negative = inhibition": "2.83% (inactive)"},
      {"smiles": "Cn1c(=S)c2[nH]c(SCCCc3ccccc3)nc2n(C)c1=O", "activity change, negative = inhibition": "3.04% (inactive)"},
      {"smiles": "C[C@]12CC[C@H]3c4ccc(O)cc4CC[C@@H]3[C@H]1CC[C@@H]2OC(=O)CCc1ccccc1", "activity change, negative = inhibition": "-14.3% (inactive)"},
      {"smiles": "CN(C)CCCn1c2c3ccccc3ccc2c2oc(=O)c3ccccc3c21", "activity change, negative = inhibition": "-13.6% (inactive)"},
      {"smiles": "CC(C)[C@H](Sc1nc(N)nc2nc[nH]c12)C(=O)O", "activity change, negative = inhibition": "9.06% (inactive)"}
    ]},
    {"experiment": "Stat Signaling Pathway (AID 446);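 also: ME-180 cervical cancer cells given 40 pM IL-6 alongside compound; SIE-controlled beta-lactamase reporter measured as 460/530 nm FRET emission ratio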", "settings": "ME-180 SIE beta-lactamase reporter, IL-6 stimulated, 5 h; at 7.69 µM (top of the series) unless noted", "summary_of_the_method": "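IL-6/STAT signaling read in ME-180 cells via an SIE beta-lactamase reporter. Stimulus was 40 pM IL-6 (its AC50) for 5 hrs, so both activation and inhibition register.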", "values": [
      {"smiles": "CN(C)CCCN1c2ccccc2Sc2ccc3ccccc3c21", "activity, negative = inhibition": "3.27% (inactive)"},
      {"smiles": "O=C(c1ccncc1)N1CCC2(CCCN(c3cccc(-c4ccccc4)c3)C2)CC1", "activity, negative = inhibition": "-7.37% (inactive)"},
      {"smiles": "Cc1ccc(-c2nc(-c3nccc4ccccc34)oc2-c2ccccc2)cc1", "activity, negative = inhibition": "24.1% (inactive)"},
      {"smiles": "COc1ccc2c(c1)N(CC[C@H]1CCCCN1C)c1ccccc1S2", "activity, negative = inhibition": "-6.74% (inactive)"},
      {"smiles": "COc1ccc(Oc2ncc3nc(CCc4ccccc4)c(=O)n(C4CC4)c3n2)cc1", "activity, negative = inhibition": "-0.549% (inactive)"},
      {"smiles": "COc1ccc2c(=O)cc(-c3ccncc3)oc2c1OC", "activity, negative = inhibition": "-17.8% (inactive)"},
      {"smiles": "CN(C)CCCN1c2ccc3ccccc3c2Sc2cccc(Cl)c21", "activity, negative = inhibition": "2.06% (inactive)"},
      {"smiles": "COc1cccc(Nc2ncc3ncc(=O)n(C4CC4)c3n2)c1", "activity, negative = inhibition": "-24.1% (inactive)"},
      {"smiles": "CN(C)CCCN1c2ccc(O)cc2Sc2ccc(Cl)cc21", "activity, negative = inhibition": "18.9% (inactive)"},
      {"smiles": "C=C(C)COc1ccc2c(c1)CCC1C2CC[C@]2(C)C(=O)/C(=N/O)CC12", "note": "(some centres not stated)", "activity, negative = inhibition": "9.84% (inactive)"},
      {"smiles": "CCCCNN", "activity, negative = inhibition": "4.29% (inactive)"},
      {"smiles": "CC(CC(=O)O)(CC(=O)O)c1ccccc1", "activity, negative = inhibition": "7.69% (inactive)"},
      {"smiles": "OC[C@@H]1O[C@@H](N2CCN([C@@H]3O[C@@H](CO)[C@@H](O)[C@H](O)[C@H]3O)CC2)[C@@H](O)[C@H](O)[C@H]1O", "activity, negative = inhibition": "-5.46% (inactive)"},
      {"smiles": "c1ccc2cc(NCNc3ccc4ccccc4c3)ccc2c1", "activity, negative = inhibition": "-2.06% (inactive)"},
      {"smiles": "N#Cc1c(NC(=O)C(F)(F)F)sc2c3c(=O)c4ccccc4c(=O)c=3oc3ccccc3c12", "activity, negative = inhibition": "0.0272% (inactive)"},
      {"smiles": "NCCSCCC(=O)O", "activity, negative = inhibition": "0.279% (inactive)"},
      {"smiles": "O=C1Oc2ccccc2C(=O)/C1=C\\N1C(=O)N/C(=C\\c2ccccc2O)C1=O", "activity, negative = inhibition": "-25.4% (inactive)"},
      {"smiles": "CC(=O)Nc1ccc(Cc2ccc3[nH]c(=O)cc(C)c3c2)cc1", "activity, negative = inhibition": "-9.78% (inactive)"},
      {"smiles": "COc1ccc2nc3cc(Cl)ccc3c(Nc3ccc(O)c(CN4CCN(C)CC4)c3)c2c1", "activity, negative = inhibition": "23% (inactive)"},
      {"smiles": "C[C@@H]1CCCN(C[C@@H](O)CN2CCCc3ccccc32)C1", "activity, negative = inhibition": "11.4% (inactive)"},
      {"smiles": "C[N+](C)([O-])CCC=C1c2ccccc2CCc2ccccc21", "activity, negative = inhibition": "10.1% (inactive)"},
      {"smiles": "Cc1cc(Cl)nc(NC(=O)CSc2ccc(Cl)cc2)n1", "activity, negative = inhibition": "11% (inactive)"},
      {"smiles": "CSc1ccc2c(c1)N(CCCN(C)C)c1ccccc1S2", "activity, negative = inhibition": "2.23% (inactive)"},
      {"smiles": "C[C@@]12CC[C@@H]3[C@@H](CC[C@H]4C[C@@H](O)CC[C@]43C)[C@H]1CC[C@@H]2c1cc(C(F)(F)F)n[nH]1", "activity, negative = inhibition": "16.7% (inactive)"},
      {"smiles": "CC(=O)O[C@H]1CC[C@@]2(C)C(=CC[C@@H]3[C@@H]4CC[C@H](c5cc(C(F)(F)F)n(C(C)=O)n5)[C@]4(C)CC[C@@H]32)C1", "activity, negative = inhibition": "16.4% (inactive)"},
      {"smiles": "O=C1C(Cl)=C(Sc2nnc3c4ccccc4c4ccccc4c3n2)C(=O)c2ccccc21", "activity, negative = inhibition": "-24.6% (inactive)"},
      {"smiles": "COCCn1c(=O)c(CCc2ccccc2)nc2cnc(Oc3cccc(Cl)c3)nc21", "activity, negative = inhibition": "-17.3% (inactive)"},
      {"smiles": "Cc1c(S(=O)(=O)O)ccc(N=Nc2c(O)c(C(=O)O)cc3ccccc23)c1Cl", "activity, negative = inhibition": "-10.2% (inactive)"},
      {"smiles": "Cc1ccc(N=Nc2c(O)c3ccccc3[nH]c2=O)c(S(=O)(=O)N(C)C)c1", "activity, negative = inhibition": "3.87% (inactive)"},
      {"smiles": "O=[N+]([O-])c1ccc(S(=O)(=O)Cc2ccccc2)c2nonc12", "activity, negative = inhibition": "-2.97% (inactive)"},
      {"smiles": "Cn1c(=S)c2[nH]c(SCCCc3ccccc3)nc2n(C)c1=O", "activity, negative = inhibition": "-23.2% (inactive)"},
      {"smiles": "C[C@]12CC[C@H]3c4ccc(O)cc4CC[C@@H]3[C@H]1CC[C@@H]2OC(=O)CCc1ccccc1", "activity, negative = inhibition": "-1.42% (inactive)"},
      {"smiles": "Nc1nc(Sc2ccc([N+](=O)[O-])c3nonc23)c2[nH]cnc2n1", "activity, negative = inhibition": "-12.4% (inactive)"},
      {"smiles": "CC(C)[C@H](Sc1nc(N)nc2nc[nH]c12)C(=O)O", "activity, negative = inhibition": "14.2% (inactive)"}
    ]}
  ]
}
